Assay outcomes: PubChem BioAssay, National Center for Advancing Translational Sciences (NCATS)
Many of the other results were omitted from the sample, so hits are more common in it than they were.
Shiga inhibitor: A qHTS for Small Molecule Inhibitors of Shiga Toxin. 290,000 compounds, 9.2% hits. inhibition, % at 38.7 µM. Vero cells, Shiga toxin protein synthesis inhibition reporter. AID 2315, 2010; in the data active = inhibition mostly above about 28%, no sharp cut-off; inactive = mostly below about 43%; note: 0% is about no effect
TbPYK inhibitor: qHTS of Trypanosoma Brucei Inhibitors; pyruvate kinase (Trypanosoma brucei), Q57TT1; TbPYK enzyme, Kinase-Glo Plus ATP luminescence, 45 min; Potency, µM (doses to about 76.8 µM), for the others: at the top dose activity, negative = inhibition, hits mostly inhibitors; 410,000 compounds, 0.12% hits; AID 624173, 2012; note: potency is the fitted concentration of half-maximal effect; % is set by controls: 0 for no effect and ±100 for the full control effect; nearly all actives have a fitted effect of over 50% in size
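Activity of T. brucei pyruvate kinase was followed by Kinase-Glo Plus luminescence after the enzyme reacted 45 min at room temperature with 130 uM ADP (final) and substrate. Test compounds were added before ADP at multiple concentrations.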
LmPK inhibitor: qHTS Assay for Inhibitors of Leishmania Mexicana Pyruvate Kinase (LmPK); purified LmPK, Kinase-Glo ATP luminescence, 1 h; Potency, µM (top dose mostly 57.5 µM), without a hit: at the highest dose activity change, negative = inhibition, most hits filed as inhibitors; 290,000 compounds, 0.37% hits; AID 1721, 2009; note: potency is the fitted concentration of half-maximal effect; % is set by controls: 0 for no effect and ±100 for the full control effect
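Pyruvate kinase activity monitored as ATP production (luciferase luminescence). Conditions: 0.1 nM enzyme, 0.5 mM PEP, 0.1 mM ADP, 1 h, RT; normalized against uninhibited and no-enzyme wells.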
RE007 growth inh: qHTS Assay for Inhibitors of the HIV-1 protein Vpr; S. pombe RE007 Vpr strain, BacTiter-Glo ATP luminescence, 24 h; Potency, µM (series often up to 92.2 µM), without a hit: at the top dose activity change, negative = less growth, actives largely listed as inhibitors; 360,000 compounds, 0.21% hits; active = well fitted falling curve with a large enough effect; inconclusive = small, poorly fitted or top-dose-only effect; inactive = no such curve, though single readings can be large or run the other way; note: potency is the fitted concentration of half-maximal effect; % is set by controls: 0 for no effect and ±100 for the full control effect; nearly all actives have a fitted effect of over 50% in size
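Fission yeast strain RE007, carrying one chromosomally integrated HIV-1 vpr copy, was seeded at OD 0.01 in PMG+AL medium with 23 nL pinned compound. After 24 h at 30 °C and 99% humidity, viability was read by BacTiter-Glo luminescence.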
Cycloheximide cs: Cycloheximide Counterscreen for Small Molecule Inhibitors of Shiga Toxin | cell reporter, cycloheximide protein synthesis inhibition counterscreen | max response, % | 300,000 compounds, 12% hits; in the data active = max response mostly above about 13%, no sharp cut-off; inactive = mostly below about 14%; note: read at 38.3 µM for the half of the compounds with a filed dose; 0% is about no effect
FBPA Giardia inh: qHTS Assay for Inhibitors of Fructose-1,6-bisphosphate Aldolase from Giardia Lamblia; purified Giardia FBPA; Potency, µM (highest dose often 59.6 µM), for inactives: at the top dose activity, negative = inhibition, usual class: inhibitors; 290,000 compounds, 0.71% hits; AID 2451, 2010; note: potency is the fitted concentration of half-maximal effect; % is set by controls: 0 for no effect and ±100 for the full control effect; nearly all actives have a fitted effect of over 55% in size
Target sequence (A8B2U2 whole entry, looked up): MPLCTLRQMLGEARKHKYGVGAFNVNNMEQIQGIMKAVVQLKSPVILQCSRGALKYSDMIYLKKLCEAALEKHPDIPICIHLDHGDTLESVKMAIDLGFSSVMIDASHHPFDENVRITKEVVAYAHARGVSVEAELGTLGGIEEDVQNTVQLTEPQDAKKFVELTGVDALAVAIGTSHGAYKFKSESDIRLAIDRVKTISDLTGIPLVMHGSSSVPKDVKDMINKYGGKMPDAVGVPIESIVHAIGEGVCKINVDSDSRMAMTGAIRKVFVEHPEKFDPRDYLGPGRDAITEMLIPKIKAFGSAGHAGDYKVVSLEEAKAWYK
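40 nM FBPA preincubated 10 min at RT with compound (up to 57.5 uM final), then substrate plus GAPDH/TPI/NAD/arsenate coupling and diaphorase/resazurin added. Fluorescence read after 20 min at RT, 525/598 nm.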
* = called active by the depositor; [ ] = dose if it differs, or a comment. Unless noted, calls come from the whole dose curve; as a rule, active = well fitted curve in the direction sought with a large enough effect; inconclusive = small, poorly fitted or top-dose-only effect, or another doubt; inactive = no such curve, though single readings can be large; an effect the other way counts as inactive or inconclusive.

Results for CC1C(=O)N(Cc2cn(CC3CCCCC3)nn2)CCS(=O)(=O)N1Cc1ccc(-c2ccc(Cl)cc2)cc1 (configuration not stated) ?
TbPYK inhibitor: -2%; RE007 growth inh: -19%

What do the screens show for `CC(C)N1CCC(=NNC(=O)c2ccc(Br)o2)CC1`?
Shiga inhibitor: 37*; TbPYK inhibitor: -7%; LmPK inhibitor: -3%; RE007 growth inh: 8%; Cycloheximide cs: 42*; FBPA Giardia inh: -3%

Results for CCN1CCN(C(=O)c2cc(COc3ccc(F)c(F)c3)on2)[C@@H](C)C1=O ?
TbPYK inhibitor: 6%; RE007 growth inh: -2%

What do the screens show for `O=C1c2ccccc2C(=O)N1OCc1ccccc1[N+](=O)[O-]`?
Shiga inhibitor: 82; TbPYK inhibitor: -9%; LmPK inhibitor: 6%; RE007 growth inh: 1%; Cycloheximide cs: 24*; FBPA Giardia inh: 0%

What do the screens show for `c1csc(-c2nc(-c3ccc(-c4ccon4)s3)no2)c1`?
Shiga inhibitor: 65*; TbPYK inhibitor: 2%; LmPK inhibitor: -9%; RE007 growth inh: -6%; Cycloheximide cs: 56*; FBPA Giardia inh: 2%

Results for CCCOc1ccc(N2C(=O)CC(N3CCOCC3)C2=O)cc1 (configuration not stated) ?
Shiga inhibitor: 19; TbPYK inhibitor: -3%; LmPK inhibitor: 2%; RE007 growth inh: inconclusive; Cycloheximide cs: 6; FBPA Giardia inh: 9%

How did COc1ccc(NC(=O)C/C(C)=N/NC(=O)c2ccccn2)c(OC)c1 do in these assays?
Shiga inhibitor: 88*; TbPYK inhibitor: 4%; LmPK inhibitor: -7%; RE007 growth inh: -3%; Cycloheximide cs: 38*; FBPA Giardia inh: 19%

What do the screens show for `Fc1ccc2c(c1)C(c1ccncc1)=NNC(c1ccccc1)=N2`?
Shiga inhibitor: 72*; TbPYK inhibitor: -6%; LmPK inhibitor: 1%; RE007 growth inh: -6%; Cycloheximide cs: 62*; FBPA Giardia inh: -5%

How did CCN(CC)S(=O)(=O)c1ccc2c(c1)N(CC(=O)NCCCN1CCN(c3cc(C)ccc3C)CC1)C(=O)CO2 do in these assays?
TbPYK inhibitor: 0%

What do the screens show for `COc1ccccc1C(=O)O/N=C(\N)c1ccccc1Cl`?
Shiga inhibitor: 119*; TbPYK inhibitor: -1%; LmPK inhibitor: -3%; RE007 growth inh: -15%; Cycloheximide cs: 55*; FBPA Giardia inh: -8%

Results for CCOC(=O)c1ccc(CN(Cc2ccc(F)cc2)S(=O)(=O)c2ccc(F)c(C(=O)Nc3cc(Cl)ccc3OC)c2)cc1 ?
TbPYK inhibitor: 5%

What do the screens show for `COc1ccc(N/C=C/C(=O)c2ccc(OC)c(OC)c2)cc1`?
Shiga inhibitor: 56*; TbPYK inhibitor: -6%; LmPK inhibitor: -7%; RE007 growth inh: inconclusive; Cycloheximide cs: 24*; FBPA Giardia inh: -14%

Results for Cc1cccc(C(=O)NC(=S)Nc2ccccc2C(F)(F)F)c1 ?
Shiga inhibitor: 36; TbPYK inhibitor: -4%; LmPK inhibitor: 3%; RE007 growth inh: -5%; Cycloheximide cs: 9; FBPA Giardia inh: -4%

Results for O=C(O)c1ccc(N2C(=O)CC(N3CCN(c4cccc(Cl)c4)CC3)C2=O)cc1 (configuration not stated) ?
TbPYK inhibitor: 0%; LmPK inhibitor: 9%; RE007 growth inh: 12%; Cycloheximide cs: 9.7*; FBPA Giardia inh: -5%

How did Cc1ccc(NC(=O)C2CCCN(c3nccc(C)n3)C2)c(C)c1 (configuration not stated) do in these assays?
Shiga inhibitor: -7; TbPYK inhibitor: -2%; LmPK inhibitor: -8%; RE007 growth inh: 8%; Cycloheximide cs: -1; FBPA Giardia inh: 0%

How did COc1cc(Br)cc2cc(C(=O)NCC3CCCO3)c(=O)oc12 (configuration not stated) do in these assays?
Shiga inhibitor: -3; TbPYK inhibitor: -24%; LmPK inhibitor: -2%; RE007 growth inh: 1%; Cycloheximide cs: -2; FBPA Giardia inh: 3%
